# Reference: PubChem BioAssay (NCATS)
# “And” between values parts separate entries of the source, which are not always exact repeats. Identical values can stand only once. Records with an inconclusive call do not appear. Where a call stands in place of a potency, no number is given. The source holds several records for some structures; these can differ, active in one and inactive in another. The source made the active and inactive calls. Unless noted, calls come from the whole dose curve; as a rule, active = well fitted curve in the direction sought with a large enough effect; inconclusive = small, poorly fitted or top-dose-only effect, or another doubt; inactive = no such curve, though single readings can be large; an effect the other way counts as inactive or inconclusive.
# Tests used:
# [1] = qHTS Screen of the MIPE 4.0 Collection Against Ewings Sarcoma (RDES) (AID 1259252); note: nearly all actives have a fitted effect of over 35% in size; note: potency is the fitted concentration of half-maximal effect
# Procedure, shortened: (§1)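 CellTiter-Glo luminescence after 48 h compound exposure (titration) gave viability; percent activity used DMSO-treated cells as no inhibition and medium-only wells as full inhibition. Cells grown in RPMI/5% FBS, dosed 4 h post-seeding.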
# [2] = qHTS Screen of the MIPE 4.0 Collection Against Ewings Sarcoma (TC71) (AID 1259253); note: nearly all actives have a fitted effect of over 40% in size; note: potency is the fitted concentration of half-maximal effect
# Procedure, shortened: as §1
# [3] = P-glycoprotein substrates identified in KB-8-5-11 adenocarcinoma cell line, qHTS therapeutic library screen (AID 1346987); note: nearly all actives have a fitted effect of over 65% in size; note: potency is the fitted concentration of half-maximal effect
# Procedure, shortened: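 P-gp-mediated resistance screen: KB-8-5-11 cells treated 72 h with compounds in dose-response. CellTiter-Glo viability.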
# [4] = NS1 protein of Zika virus - qHTS assay to identify small molecule inhibitors in human HEK 293 cells (AID 1347053); note: nearly all actives have a fitted effect of over 55% in size; note: potency is the fitted concentration of half-maximal effect
# Procedure, shortened: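 Inhibition of NS1 expression was scored in HEK 293 cells given compound 1 h ahead of MR766 virus (MOI = 0.5). Following 24 h at 37 C, two anti-NS1 antibodies generated a TR-FRET signal, scaled between uninfected and infected controls.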
# [5] = qHTS Screen of the MIPE 4.0 Collection Against Ewings Sarcoma (EW8) (AID 1259255); note: nearly all actives have a fitted effect of over 35% in size; note: potency is the fitted concentration of half-maximal effect
# Procedure, shortened: as §1
# [6] = qHTS Screen of the MIPE 4.0 Collection Against Ewings Sarcoma (TC32) (AID 1259256); note: nearly all actives have a fitted effect of over 45% in size; note: potency is the fitted concentration of half-maximal effect
# Procedure, shortened: as §1
# [7] = qHTS assay to identify small molecule inhibitors of chordoma cells - UCH-2 (AID 1259356); note: series mostly up to about 46 µM
# [8] = Identifying Small Molecule Inhibitors of Pancreatic Cancer Stem Cells (SN12C, Adherent) (AID 1259358);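 note: cell survival measured after 48 h of compound exposure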; note: potency is the fitted concentration of half-maximal effect
# Procedure, shortened: (§2)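 Cytotoxicity read by CellTiter-Glo luminescence after 48 h compound exposure at 37C; percent activity scaled between DMSO-treated cells and cell-free wells. Spheroid formats used cells pre-formed 14 days in stem cell media on hydrogel.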
# [9] = Identifying Small Molecule Inhibitors of Pancreatic Cancer Stem Cells (Panc1, Adherent) (AID 1259362); settings: Potency: viability; note: potency is the fitted concentration of half-maximal effect
# Procedure, shortened: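 Pre-formed 14-day tumor spheroids or adherent cells dosed and incubated 48 h, 37C, 5% CO2. Viability assessed by CellTiter-Glo.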
# [10] = Identifying Small Molecule Inhibitors of Pancreatic Cancer Stem Cells (A278, Adherent) (AID 1259361); note: nearly all actives have a fitted effect of over 35% in size
# Procedure, shortened: as §2
# [11] = Identifying Small Molecule Inhibitors of Pancreatic Cancer Stem Cells (Panc1, Spheroid) (AID 1259359);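 note: compound exposure lasted 48 h before reading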; note: potency is the fitted concentration of half-maximal effect
# Procedure, shortened: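 Spheroids grown 14 days in stem cell media on hydrogel-coated nonadherent plates; 2D lines seeded directly. Compounds added after 4 h attachment, 48 h at 37C, 5% CO2; CellTiter-Glo luminescence normalized to DMSO (no inhibition) and no-cell wells (full inhibition).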
# [12] = Natriuretic polypeptide receptor (hNpr1) antagonism - Pilot counterscreen GloSensor control cell line (AID 1347045; calls by dose curve; note: series mostly up to about 38 µM)
# Procedure, shortened: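 This counterscreen uses HEK293 cells expressing the GIP/pGS-40F cGMP biosensor. Compound-treated cells are challenged with 50 uM sodium nitroprusside, and the luciferase signal is compared before and after stimulation.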
# [13] = biological target: Atrial natriuretic peptide receptor 1 (Homo sapiens) (UniProt P16066); experiment: Natriuretic polypeptide receptor (hNpr1) antagonism - Pilot screen (AID 1347049; calls by dose curve;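 note: agonist-evoked cGMP luminescence read 20 min after hNppA addition; series mostly up to about 58 µM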)
# Procedure, shortened: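 Readout is cGMP-driven firefly luciferase luminescence in HEK293 cells carrying hNpr1 and a PDE5-domain GloSensor, read before and 20 min after 0.1 nM hNppA stimulation. Cells had 2% substrate reagent for 2 h and test compound for 30 min.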
# [14] = biological target: Atrial natriuretic peptide receptor 2 (Homo sapiens) (UniProt P20594); experiment: Natriuretic polypeptide receptor (hNpr2) antagonism - Pilot subtype selectivity assay (AID 1347050; calls by dose curve)
# Procedure, shortened: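 Pilot selectivity screen against hNpr2: HEK293 cGMP-sensor cells are treated with LOPAC1280 compounds, then with hNppC peptide at 1 nM final. The cGMP-driven luminescence change over 20 min at room temperature is the read-out.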
# [15] = biological target: Parathyroid hormone/parathyroid hormone-related peptide receptor (Homo sapiens) (UniProt Q03431); experiment: qHTS for PTHR1 Agonists: Optimization Screen against the NCGC LOPAC library (AID 1347079);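 note: GloSensor cAMP luminescence in HEK-293 GP2 cells expressing human PTHR1 with IBMX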
# Procedure, shortened: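 Compounds were tested across a qHTS titration. PTHR1-expressing GP2 cells report cAMP rises via GloSensor luminescence after 1 hr compound exposure at 37C with IBMX present.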
# [16] = Identifying Small Molecule Inhibitors of Pancreatic Cancer Stem Cells (A2780, Spheroid) (AID 1259357); settings: Potency: A2780 spheroid viability;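 note: compound exposure lasted 48 h before the ATP luminescence read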; note: potency is the fitted concentration of half-maximal effect
# Procedure, shortened: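 After a 4 h attachment period, compounds were pinned into wells and cultures held 48 h under standard incubator conditions. Viability was then measured as CellTiter-Glo luminescence following 10 min at room temperature.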
# [17] = P-glycoprotein substrates identified in KB-3-1 adenocarcinoma cell line, qHTS therapeutic library screen (AID 1346986); note: nearly all actives have a fitted effect of over 60% in size
# Procedure, shortened: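 Counter-screen: cherry-picked hits retested in the KB pair and in HEK-293 pcDNA/MDR-19 cells ± tariquidar. Primary screen used 72 h CellTiter-Glo viability in KB-3-1 and KB-8-5-11.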
# [18] = biological target: T1, Tyrosine-protein phosphatase non-receptor type substrate 1 (Homo sapiens) + Leukocyte surface antigen CD47 (Homo sapiens) (UniProt P78324+Q08722); experiment: CD47-SIRPalpha protein protein interaction - LANCE assay qHTS validation (AID 1347057; active = well fitted curve in the direction sought with a large enough effect in the signal ratio, with a control signal flat, not every such curve was filed as active; the % refers to the signal ratio; note: series mostly up to about 38 µM)
# Procedure, shortened: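 First, His-tagged CD47 and Eu-labelled anti-His antibody met the compound for 30 min; next, site-specifically biotinylated SIRPalpha was added for 30 min; finally streptavidin-APC was added before reading the TR-FRET ratio.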
# [19] = biological target: T1, Tyrosine-protein phosphatase non-receptor type substrate 1 (Homo sapiens) + Leukocyte surface antigen CD47 (Homo sapiens); experiment: CD47-SIRPalpha protein protein interaction - HTRF assay qHTS validation (AID 1347058; active = well fitted curve in the direction sought with a large enough effect in the signal ratio, not every such curve was filed as active; the % refers to the signal ratio;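 note: recombinant soluble extracellular CD47 with His tag and biotinylated SIRPalpha domains; series mostly up to about 38 µM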)
# Procedure, shortened: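 TR-FRET read (Ch1/Ch2 ratio) of soluble extracellular CD47 and Avi-biotinylated SIRPalpha domains in PBS pH 7.4 with 0.05% IGEPAL; 7-point compound titration. Sequential 30 min room-temperature steps; non-biotinylated SIRPalpha as control inhibitor.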
# [20] = biological target: T1, Tyrosine-protein phosphatase non-receptor type substrate 1 (Homo sapiens) + Leukocyte surface antigen CD47 (Homo sapiens); experiment: CD47-SIRPalpha protein protein interaction - Alpha assay qHTS validation (AID 1347059);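 note: bead proximity luminescence from CD47 binding SIRPalpha after compound preincubation with SIRPalpha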
# Procedure, shortened: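 Binding is measured by AlphaScreen proximity: Ni-NTA acceptor beads capture His-CD47, streptavidin donor beads capture biotin-SIRPalpha. Each of three additions (SIRPalpha with compound, CD47, beads) incubates 30 min at room temperature protected from light.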
# T1 sequence (P78324 whole entry, looked up): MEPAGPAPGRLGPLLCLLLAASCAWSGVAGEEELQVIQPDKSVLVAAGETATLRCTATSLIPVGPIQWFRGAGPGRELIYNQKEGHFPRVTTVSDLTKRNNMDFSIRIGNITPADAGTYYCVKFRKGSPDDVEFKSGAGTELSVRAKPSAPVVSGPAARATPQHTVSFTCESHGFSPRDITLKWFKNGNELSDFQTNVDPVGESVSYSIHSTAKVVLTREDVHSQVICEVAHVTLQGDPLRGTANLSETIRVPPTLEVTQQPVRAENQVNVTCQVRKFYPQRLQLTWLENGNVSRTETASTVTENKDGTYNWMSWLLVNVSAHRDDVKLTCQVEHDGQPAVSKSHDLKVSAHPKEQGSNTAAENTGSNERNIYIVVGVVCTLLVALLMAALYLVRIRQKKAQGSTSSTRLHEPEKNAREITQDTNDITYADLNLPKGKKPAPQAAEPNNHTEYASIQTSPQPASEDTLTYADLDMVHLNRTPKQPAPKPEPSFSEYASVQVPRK
# T1 sequence (Q08722 whole entry, looked up): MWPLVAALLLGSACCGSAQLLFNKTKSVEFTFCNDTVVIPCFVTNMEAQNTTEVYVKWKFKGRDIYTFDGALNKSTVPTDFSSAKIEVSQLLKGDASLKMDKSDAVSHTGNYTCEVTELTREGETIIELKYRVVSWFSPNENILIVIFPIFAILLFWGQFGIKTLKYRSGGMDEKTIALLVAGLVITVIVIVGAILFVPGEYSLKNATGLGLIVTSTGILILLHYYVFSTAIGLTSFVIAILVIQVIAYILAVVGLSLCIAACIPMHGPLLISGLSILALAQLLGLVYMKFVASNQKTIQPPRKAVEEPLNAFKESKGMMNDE
# Atrial natriuretic peptide receptor 1 (Homo sapiens), sequence (P16066 whole entry, looked up): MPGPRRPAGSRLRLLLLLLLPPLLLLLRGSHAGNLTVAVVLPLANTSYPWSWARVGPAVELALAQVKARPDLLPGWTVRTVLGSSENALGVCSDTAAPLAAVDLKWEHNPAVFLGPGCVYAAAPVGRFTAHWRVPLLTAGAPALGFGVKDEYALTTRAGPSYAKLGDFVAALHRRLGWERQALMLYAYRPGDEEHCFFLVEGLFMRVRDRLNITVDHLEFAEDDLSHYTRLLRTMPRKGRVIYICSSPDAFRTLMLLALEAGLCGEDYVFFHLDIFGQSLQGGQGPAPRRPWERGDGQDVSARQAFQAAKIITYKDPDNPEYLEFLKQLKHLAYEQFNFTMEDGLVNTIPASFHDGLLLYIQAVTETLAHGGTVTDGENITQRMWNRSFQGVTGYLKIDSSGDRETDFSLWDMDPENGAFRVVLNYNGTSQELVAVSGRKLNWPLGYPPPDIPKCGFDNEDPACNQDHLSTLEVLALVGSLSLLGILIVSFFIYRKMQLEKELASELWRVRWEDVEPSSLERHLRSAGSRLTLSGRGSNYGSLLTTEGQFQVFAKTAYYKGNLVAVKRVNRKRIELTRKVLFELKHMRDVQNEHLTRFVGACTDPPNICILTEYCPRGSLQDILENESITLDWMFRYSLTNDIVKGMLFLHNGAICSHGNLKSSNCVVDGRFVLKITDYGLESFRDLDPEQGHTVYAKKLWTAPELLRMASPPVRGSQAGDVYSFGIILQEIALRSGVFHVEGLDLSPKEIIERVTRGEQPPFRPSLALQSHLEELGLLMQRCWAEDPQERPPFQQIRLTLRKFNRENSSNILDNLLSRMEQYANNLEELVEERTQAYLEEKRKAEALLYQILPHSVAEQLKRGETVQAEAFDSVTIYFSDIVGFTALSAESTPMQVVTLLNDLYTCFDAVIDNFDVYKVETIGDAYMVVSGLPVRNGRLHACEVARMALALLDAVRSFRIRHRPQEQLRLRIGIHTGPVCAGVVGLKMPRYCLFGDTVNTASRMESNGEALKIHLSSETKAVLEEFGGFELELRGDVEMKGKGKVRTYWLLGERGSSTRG
# Parathyroid hormone/parathyroid hormone-related peptide receptor (Homo sapiens), sequence (Q03431 whole entry, looked up): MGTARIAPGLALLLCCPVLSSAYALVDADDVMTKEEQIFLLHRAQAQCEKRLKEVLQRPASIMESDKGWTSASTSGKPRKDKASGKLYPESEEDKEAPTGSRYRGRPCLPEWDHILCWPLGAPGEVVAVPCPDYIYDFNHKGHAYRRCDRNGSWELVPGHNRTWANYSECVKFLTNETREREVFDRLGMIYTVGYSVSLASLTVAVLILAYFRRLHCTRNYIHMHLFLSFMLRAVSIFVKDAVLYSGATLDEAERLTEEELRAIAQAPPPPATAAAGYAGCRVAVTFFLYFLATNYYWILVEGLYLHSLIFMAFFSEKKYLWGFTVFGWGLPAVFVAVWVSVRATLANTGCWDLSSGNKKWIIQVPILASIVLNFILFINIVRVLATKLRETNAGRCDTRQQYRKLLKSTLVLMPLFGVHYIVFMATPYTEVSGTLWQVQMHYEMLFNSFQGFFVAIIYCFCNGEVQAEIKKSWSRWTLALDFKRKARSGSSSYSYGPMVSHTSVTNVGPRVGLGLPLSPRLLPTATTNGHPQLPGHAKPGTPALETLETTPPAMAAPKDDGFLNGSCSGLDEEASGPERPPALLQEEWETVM
# Atrial natriuretic peptide receptor 2 (Homo sapiens), sequence (P20594 whole entry, looked up): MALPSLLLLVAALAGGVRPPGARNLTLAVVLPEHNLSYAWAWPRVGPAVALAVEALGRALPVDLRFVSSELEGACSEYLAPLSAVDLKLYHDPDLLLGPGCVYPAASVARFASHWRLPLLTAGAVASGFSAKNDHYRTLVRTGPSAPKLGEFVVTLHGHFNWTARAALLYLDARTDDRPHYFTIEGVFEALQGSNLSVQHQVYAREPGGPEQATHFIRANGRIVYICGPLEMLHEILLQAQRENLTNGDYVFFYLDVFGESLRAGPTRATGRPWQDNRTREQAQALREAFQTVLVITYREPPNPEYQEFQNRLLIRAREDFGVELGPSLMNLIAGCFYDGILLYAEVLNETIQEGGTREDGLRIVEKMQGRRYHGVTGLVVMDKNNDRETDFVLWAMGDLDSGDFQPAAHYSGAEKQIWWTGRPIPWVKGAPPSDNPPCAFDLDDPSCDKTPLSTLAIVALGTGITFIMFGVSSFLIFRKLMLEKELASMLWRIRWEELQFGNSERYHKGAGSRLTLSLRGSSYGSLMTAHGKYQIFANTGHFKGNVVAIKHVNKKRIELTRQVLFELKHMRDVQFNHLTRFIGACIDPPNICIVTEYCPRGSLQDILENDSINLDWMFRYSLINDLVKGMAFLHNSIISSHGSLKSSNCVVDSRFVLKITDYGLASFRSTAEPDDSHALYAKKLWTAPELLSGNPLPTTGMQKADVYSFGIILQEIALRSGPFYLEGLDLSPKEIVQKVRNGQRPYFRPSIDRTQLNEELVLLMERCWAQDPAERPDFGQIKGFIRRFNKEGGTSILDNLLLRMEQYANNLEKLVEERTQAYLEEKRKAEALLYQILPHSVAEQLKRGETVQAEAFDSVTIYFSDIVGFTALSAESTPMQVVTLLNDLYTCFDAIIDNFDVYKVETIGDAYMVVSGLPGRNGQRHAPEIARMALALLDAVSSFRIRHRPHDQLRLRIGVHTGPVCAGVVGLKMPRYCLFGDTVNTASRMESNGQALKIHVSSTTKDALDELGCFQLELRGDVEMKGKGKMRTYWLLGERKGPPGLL
structure (smiles),measurement,setting,value
CN(C)CCN(Cc1ccc(Cl)cc1)c1ccccn1,Potency,[1],23.5 µM (active)
same,Potency,[2],20.9 µM (active)
same,Potency,[3],inactive
same,Potency,[4],inactive
O=[N+]([O-])c1ccc(Nc2ccccc2-c2ccccc2)c2nonc12,Potency,[1],inactive
same,Potency,[5],inactive
same,Potency,[6],inactive
Fc1ccc(C(c2ccc(F)cc2)N2CCN(CC=Cc3ccccc3)CC2)cc1,outcome,[7],inactive
COC(=O)Nc1ccc(-c2nc(N3CCOCC3)c3cnn(C4CCN(C(=O)OC)CC4)c3n2)cc1,Potency,[8],0.264 µM (active)
same,Potency,[9],inactive
OCCn1cc(-c2ccc3c(c2)CCC3=NO)c(-c2ccncc2)n1,Potency,[8],inactive
same,IC50 (viability decrease),[10],16.6 µM (active)
Clc1ccc(COC(Cn2ccnc2)c2ccc(Cl)cc2Cl)c(Cl)c1 (stereo not given),outcome,[7],inactive
N#CC(c1ccc(Cl)cc1)c1c(Cl)cc(-n2ncc(=O)[nH]c2=O)cc1Cl (stereo not given),outcome,[7],inactive
CC1=C[C@@H]2[C@@H]([C@@H](O)C[C@@]3(C)[C@H]2C[C@@H](C)[C@]3(O)C(=O)CO)[C@@]2(C)Cc3cnn(-c4ccccc4)c3C=C12,Potency,[11],20.9 µM (active)
COc1c(C)cnc(Cn2cnc3c(Cl)nc(N)nc32)c1C,Potency,[11],inactive
same,Potency,[9],0.0332 µM (active)
O=C(O)c1ccc(O)c2ncc(N3CCOCC3)cc12,Potency,[9],inactive
C[C@H]1O[C@@H](n2cc(F)c(=O)[nH]c2=O)[C@H](O)[C@H]1O,outcome,[12],inactive
same,outcome,[13],inactive
same,outcome,[14],inactive
same,outcome,[15],inactive
COc1ccnc(CS(=O)c2nc3ccc(OC(F)F)cc3[nH]2)c1OC (stereo not given),outcome,[7],inactive
COc1c(C)c2c(c(O)c1CC=C(C)CCC(=O)OCCN1CCOCC1)C(=O)OC2,outcome,[7],inactive
Cc1ccc(NC(=O)c2ccc(CN3CCN(C)CC3)cc2)cc1Nc1nc(-c2cccnc2)cs1,Potency,[16],inactive
C[C@@H](O[C@H]1OCCN(Cc2n[nH]c(=O)[nH]2)[C@@H]1c1ccc(F)cc1)c1cc(C(F)(F)F)cc(C(F)(F)F)c1,Potency,[16],18.7 µM (active)
CNC(=O)c1cc(Oc2ccc(NC(=O)Nc3ccc(Cl)c(C(F)(F)F)c3)c(F)c2)ccn1,Potency,[11],20.9 µM (active)
same,Potency,[9],20.9 µM (active)
CNC(=O)c1cc(COc2nnc(Nc3ccc(Cl)cc3)c3ccoc23)ccn1,Potency,[2],inactive
same,Potency,[5],inactive
same,Potency,[16],inactive
same,Potency,[8],inactive
same,Potency,[17],inactive
same,Potency,[3],inactive
NCc1c[nH]c(=S)n1[C@H]1CCc2c(F)cc(F)cc2C1,Potency,[2],20.9 µM (active)
same,Potency,[5],23.5 µM (active)
same,Potency,[6],23.5 µM (active)
same,Potency,[3],inactive
same,Potency,[4],inactive
CN(C(Cc1ccc(OS(=O)(=O)c2cccc3cnccc23)cc1)C(=O)N1CCN(c2ccccc2)CC1)S(=O)(=O)c1cccc2cnccc12 (stereo not given),Potency,[2],18.7 µM (active)
same,Potency,[5],14.8 µM (active)
same,Potency,[6],16.6 µM (active)
same,Potency,[4],inactive
CC(C)CNc1ccnc(NCc2csc(-c3ccccc3)n2)n1,Potency,[2],9.35 µM (active)
same,Potency,[5],18.7 µM (active)
same,Potency,[6],14.8 µM (active)
same,Potency,[3],18.7 µM (active) and 10.3 µM (active)
same,Potency,[4],26.4 µM (active)
CO[C@H]1O[C@@H]2O[C@@]3(C)CC[C@@H]4[C@@H](C)CC[C@@H]([C@H]1C)[C@@]24OO3,Potency,[2],4.69 µM (active)
same,Potency,[5],5.9 µM (active)
same,Potency,[17],inactive
same,Potency,[3],inactive
same,Potency,[4],inactive
CCN(CCO)CCCOc1ccc2c(Nc3cc(CC(=O)Nc4cccc(F)c4)[nH]n3)ncnc2c1,Potency,[2],0.166 µM (active)
same,Potency,[5],0.0833 µM (active)
same,Potency,[6],0.059 µM (active)
same,Potency,[3],inactive
same,Potency,[4],inactive
CC(C)c1c(C(=O)Nc2ccccc2)c(-c2ccccc2)c(-c2ccc(F)cc2)n1CC[C@H](O)C[C@@H](O)CC(=O)O,Potency,[2],14.8 µM (active)
same,Potency,[5],23.5 µM (active)
same,Potency,[6],3.72 µM (active)
same,Potency,[3],inactive
same,Potency,[4],inactive
O=C1CCCC(=O)C1C(=O)c1ccc(C(F)(F)F)cc1[N+](=O)[O-],Potency,[2],23.5 µM (active)
same,Potency,[5],inactive
same,Potency,[3],inactive
Cc1cnc(Nc2cccc(CN3CCOCC3)c2)nc1Nc1cccc(S(=O)(=O)NC(C)(C)C)c1,Potency,[2],2.35 µM (active)
same,Potency,[5],2.64 µM (active)
same,Potency,[6],1.87 µM (active)
same,Potency,[3],inactive and 4.11 µM (active)
same,Potency,[4],inactive
CN(C)CC[C@H](CSc1ccccc1)Nc1ccc(S(=O)(=O)NC(=O)c2ccc(N3CCN(Cc4ccccc4-c4ccc(Cl)cc4)CC3)cc2)cc1[N+](=O)[O-],Potency,[2],16.6 µM (active)
same,Potency,[5],16.6 µM (active)
same,Potency,[6],4.18 µM (active)
same,Potency,[3],inactive
same,Potency,[4],inactive
COc1nccc(-c2c(-c3ccc(F)cc3)ncn2C2CCC(O)CC2)n1 (stereo not given),Potency,[2],14.8 µM (active)
same,Potency,[5],inactive
same,Potency,[17],inactive
same,Potency,[3],inactive
same,Potency,[4],inactive
CC1(C)CC(=O)c2c(C(F)(F)F)nn(-c3ccc(C(N)=O)c(NC4CCC(O)CC4)c3)c2C1 (stereo not given),Potency,[2],0.0935 µM (active)
same,Potency,[5],0.148 µM (active)
same,Potency,[6],0.0833 µM (active)
same,Potency,[3],418 nM (active)
same,Potency,[4],23.5 µM (active)
CN1[C@H]2CC[C@H]1CC(OC(=O)c1c[nH]c3ccccc13)C2 (stereo not given in full),Potency,[2],18.7 µM (active)
same,Potency,[5],4.18 µM (active)
same,Potency,[6],3.32 µM (active)
same,Potency,[3],inactive
same,Potency,[4],inactive
N#CC(c1ccnc(NCCc2cccnc2)n1)c1nc2ccccc2s1 (stereo not given),Potency,[2],16.6 µM (active)
same,Potency,[5],14.8 µM (active)
same,Potency,[3],inactive
C=CCc1cccc(C=NNC(=O)CN2CCN(Cc3ccccc3)CC2)c1O,Potency,[2],4.69 µM (active)
same,Potency,[5],10.5 µM (active)
same,Potency,[6],7.43 µM (active)
same,Potency,[3],10500 nM (active)
same,outcome,[12],inactive
same,outcome,[13],inactive
same,outcome,[14],inactive
same,outcome,[18],inactive
same,outcome,[19],inactive
same,outcome,[20],inactive
same,outcome,[15],inactive
